# This is a sample that favours compounds with a hit; in the whole collection about 11% have one here.
# L major viab: Leishmania major promastigote growth inhibition, primary screen. Leishmania major promastigotes, resazurin fluorescence viability. inhibition, % at 10 µM. hit rate 9% among 200,000; in the data active means inhibition above about 50%;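 further: promastigotes grown with compound for 44 hours at 28 °C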
# Autophagy HCS: autophagy modulators in MEF cells, primary screen, imaging, high-content, MEF GFP-LC3; calls only at 10 µM (by protocol); MEF GFP-LC3 puncta imaging; test concentration mostly 10 µM; hit rate 0.98% among 190,000; AID 463193, 2010;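 active means percentage of spot-positive cells more than 3 SD above its plate mean, without a fluorescence outlier flag or 80% toxicity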;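 further: spot-positive cell cutoff set from DMSO-treated cells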
# INS promoter inh: inhibitors of insulin promoter-driven GFP, primary screen, imaging, TRM-6 cells (human fetal islet line), eGFP reporter, cell count; inhibition, % at 2 µM; hit rate 0.9% among 130,000; reporter expression induced with tamoxifen; AID 1273, 2008;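 active means inhibition above the mean plus 3 SD, with well images judged a real hit on visual review, cut at about 60% in these data, passing the limit was not always enough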
# WT yeast gro inh: growth inhibition of WT strain, primary screen, mitochondrial fusion inhibitor project, WT and mutant strains, chemical genetic; hit rate 2.1% among 190,000; inhibition, % at 10 µM; AID 1362, 2008; mitochondrial fusion phenotypic screen; in the data active means inhibition above about 58%; tested in S. cerevisiae
# Insulin prom up: insulin promoter activators in MIN6 cells, imaging, high-content screening, mouse beta cells. z-score at 5 µM. MIN6 insulin promoter-GFP reporter; hits give high values. AID 1625, 2009. hit rate 0.3% among 190,000;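 active means z-score above 3 at 5 µM with at least 500 cells counted in the well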
# The depositor's hits bear a star; i = inactive; / = no result given; + = active, no number.
SMILES,L major viab,Autophagy HCS,INS promoter inh,WT yeast gro inh,Insulin prom up
Cc1cc(C(=O)NNC2CC(=O)N(c3ccc4ccccc4c3)C2=O)c(C)o1 (configuration not stated),-5,i,/,-12,-0.45
CCCCN(CC)C(=S)Nc1ccc2nc(N3CCN(C)CC3)cc(C)c2c1,53*,i,/,8,0.23
O=C(CSCc1ccc(Cl)cc1)Nc1ccc(-c2nnc(-c3ccccc3)o2)cc1,-5,+,/,-1,-0.32
CCN(CC(=O)NCCc1ccccc1)S(=O)(=O)c1ccc(Br)cc1,5,i,-4,-2,-0.1
COCCCNC(=S)N1CCN(c2ccccc2)CC1,-2,i,-95,-7,-0.07
CC1=C(C(=O)Nc2ccc(C)cc2C)C(c2ccc(C)o2)NC(=O)N1 (configuration not stated),0,i,31,-1,-0.14
O=C(NCc1ccccc1)N1CCC(n2cnc3cc(F)ccc32)CC1,6,i,78*,9,0.83
CC(=O)N1CCC(=NNc2ccnc3cc(Cl)ccc23)CC1,86*,i,66,27,0.3
CCC(C)NCCOCCOc1ccccc1-c1ccccc1 (configuration not stated),85*,i,-19,12,-1.9
CCN(CC)c1ccc(/C=N/Nc2nc3ccccc3[nH]2)c(O)c1,100*,i,13,-10,-3.7
CCOC(=O)C1=C(O)/C(=C/c2cccc(OC)c2O)N=C1C,63*,i,-25,5,0.16
COc1ccc(C(=O)COC(=O)CNC(=O)c2ccc(OC)cc2)cc1,0,i,/,-1,-0.26
COc1ccc([C@H]2C(C#N)=C([S-])N[C@](C)(O)[C@@H]2[n+]2ccccc2)cc1,/,/,/,/,0.05
COc1ccccc1CNCC(O)Cn1c2ccccc2c2ccccc21 (configuration not stated),100*,i,2,91,-0.93
CCOC(CCn1c(SCc2ccc([N+](=O)[O-])cc2)nc2ccccc2c1=O)OCC,51*,i,-37,8,-0.34
O=c1c2ccccc2nc(-c2ccccc2)n1CCCN1CCOCC1,6,i,/,-17,0.01
O=C1CS/C(=N\N=C\c2ccccc2Cl)N1CC1CC1,/,/,/,/,-0.86
COc1cc(C(C[N+](=O)[O-])c2c(N)n(C)c(=O)n(C)c2=O)ccc1O (configuration not stated),73*,i,0,-2,0.05
Cc1c(S(=O)(=O)Nc2ccc3c(c2)OCCO3)c(=O)n(C)c(=O)n1C,-7,i,/,-3,1
C[n+]1nc(Nc2cccc(F)c2)sc1-c1ccc(C(=O)O)cc1,/,/,/,/,0.07
CCOC(=O)C1(Cc2ccccc2)CCN(Cc2cnn(CC)c2)CC1,6,i,/,12,-0.47
COc1ccc(Nc2cc(C)nc3ccccc23)cc1,86*,i,-18,-8,-0.46
COc1cc(OC)cc(N2C(=O)CSCC2=O)c1,/,/,/,/,-0.96
COc1ccccc1N1CCN(CCCC(=O)c2ccc(F)cc2)CC1,2,i,/,5,-0.35
CCOC(=O)CNC(=O)Cc1ccc(OC)cc1,/,/,/,/,-0.26
SMILES,L major viab,Autophagy HCS,INS promoter inh,WT yeast gro inh,Insulin prom up
Cc1ccc(NC(=O)c2ccc(=O)[nH]c2)cc1S(=O)(=O)N1CCCCC1,/,/,/,/,0.7
Cc1cc(C)nc(SCSc2nc(C)cc(C)n2)n1,-13,i,/,7,4.5*
Cc1ccc(CSc2nc3ccsc3c(=O)n2Cc2ccccn2)cc1,67*,i,-26,59*,-0.27
Cc1cc(C)nc(NS(=O)(=O)c2ccc(NC(=O)c3cc(-c4ccccc4)nc4ccccc34)cc2)n1,67*,i,64,-4,0.74
COc1ccc(CNC(=S)N/N=C(\C)c2ccc(OC)cc2)cc1,/,/,/,/,-0.04
O=C(NC1CCCCC1)Sc1ccc(Cl)cc1,64*,i,21,6,-0.42
CC(C)Oc1ccc(/C=N/NC(=O)c2ccc(N(Cc3ccccc3)S(C)(=O)=O)cc2)cc1,3,i,0,-8,-0.13
CCn1c(=N)c(C(=O)NC)cc2c(=O)n3cccc(C)c3nc21,/,/,/,/,0.68
COc1cc(CNCCCN2CCOCC2)ccc1OCC(=O)Nc1cccc(C(F)(F)F)c1,100*,i,-31,6,-0.19
COc1ccc(S(=O)(=O)Nc2ccccc2C(=O)Nc2nc(-c3ccc(F)cc3)cs2)cc1OC,53*,i,11,59*,-0.72
COC(=O)c1ccc(C2C(C#N)=C(N)Oc3cc(C)n(C)c(=O)c32)cc1 (configuration not stated),-2,i,76*,11,0.27
COc1ccc(N(C(C)C(=O)N2CCC(Cc3ccccc3)CC2)S(C)(=O)=O)cc1 (configuration not stated),6,i,/,9,-2.1
c1ccc(COc2ccc(CNCc3cccs3)cc2)cc1,99*,i,/,34,-0.72
CCCN1CCC(=NNc2ccc(S(=O)(=O)N3CCOCC3)cc2[N+](=O)[O-])CC1,100*,i,26,-8,/
COc1ccc(CCNC(=S)NCCc2c[nH]c3ccccc23)cc1,91*,i,/,-6,0.12
COc1ccc(CC(=O)NCCc2ccc(Cl)cc2Cl)cc1,3,i,-14,2,0.24
CCN1c2ccccc2N(C)C1(C)c1ccccc1 (configuration not stated),99*,i,10,33,-1
C#CC(C)(CC)NC(=O)c1cc2nc(C3CC3)cc(C(F)(F)F)n2n1 (configuration not stated),28,i,-100,6,-0.35
CC(C)NC(=O)c1ccc(CS(=O)(=O)c2ccc(Br)cc2)o1,-6,i,/,9,1.6
Cc1ccc(S(=O)(=O)n2nc(-c3ccco3)nc2SCc2ccccc2)cc1,-9,i,56,1,-0.25
COc1ccc(OC)c(-c2csc(NC(=O)Cn3[nH]c(=O)c4ccccc4c3=O)n2)c1,4,i,-17,-43,0
CCN(Cc1cc2ccc(C)cc2[nH]c1=O)C(=O)c1ccncc1,-6,i,/,60*,0.06
Cc1ccc(O)c(C(=O)/C=C/c2ccc3c(c2)OCCO3)c1,18,i,7,60*,-0.26
Cc1ccc(-c2cc(-c3ccccc3C)[nH]n2)c(O)c1,32,i,-70,65*,/

# From PubChem BioAssay
